Test results as given in the supplement of paper PMC4022240.
± gives the standard deviation.

What was measured:
Test in all cases: peptide microarray binding signal (635 nm), min-max normalized on array (fraction of array maximum); higher = stronger binding
[1] = molecular target: T1, HaloTag-ATRX ADD domain (163-292)
T1 chain: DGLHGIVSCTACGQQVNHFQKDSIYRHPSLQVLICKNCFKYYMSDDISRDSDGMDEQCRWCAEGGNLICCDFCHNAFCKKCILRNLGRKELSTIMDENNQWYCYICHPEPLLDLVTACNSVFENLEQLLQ
How it was run: (§1)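 For each library, binding signal was taken as the triplicate-spot mean intensity and then min-max scaled. Spots of histone 13-mer peptide–cellulose conjugates on nitrocellulose, printed in triplicate with a Cy3 tracer, were probed for 1 h at 4°C with either biotin-labelled HaloTag reader fusions (10 nM to 1 μM) and streptavidin-Alexa Fluor 647 or rabbit histone antibodies (1:10,000 to 1:2,000) and anti-rabbit Alexa 647. Readout at 635 nm came from an Axon GenePix 4000B.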

[2] = molecular target: HaloTag-ING2 PHD (mouse Ing2 200-280)
How it was run: as §1

[3] = molecular target: anti-H3K4me3 antibody ab8580
How it was run: as §1

[4] = molecular target: anti-H3K9me3 antibody ab8898
How it was run: as §1

[5] = peptide region: H3 112-124, peptide modifications: H3K122ac, binder concentration: 1:2,000 dilution
[6] = peptide region: H3 112-124, peptide modifications: H3K122ac, binder concentration: 1:10,000 dilution
[7] = peptide region: H3 112-124, peptide modifications: H3K122me1, binder concentration: 1:2,000 dilution
[8] = peptide region: H3 112-124, peptide modifications: H3K122me1, binder concentration: 1:10,000 dilution
[9] = peptide region: H3 112-124, peptide modifications: H3K122me2, binder concentration: 1:2,000 dilution
[10] = peptide region: H3 112-124, peptide modifications: H3K122me2, binder concentration: 1:10,000 dilution
[11] = peptide region: H3 112-124, peptide modifications: H3K122me3, binder concentration: 1:2,000 dilution
[12] = peptide region: H3 112-124, peptide modifications: H3K122me3, binder concentration: 1:10,000 dilution
[13] = peptide region: H3 112-124, peptide modifications: H3R116cit, binder concentration: 1:2,000 dilution
[14] = peptide region: H3 112-124, peptide modifications: H3R116cit, binder concentration: 1:10,000 dilution
[15] = peptide region: H3 112-124, peptide modifications: H3R116me2a, binder concentration: 1:2,000 dilution
[16] = peptide region: H3 112-124, peptide modifications: H3R116me2a, binder concentration: 1:10,000 dilution
[17] = peptide region: H3 112-124, peptide modifications: H3R116me2s, binder concentration: 1:2,000 dilution
[18] = peptide region: H3 112-124, peptide modifications: H3R116me2s, binder concentration: 1:10,000 dilution
[19] = peptide region: H4 1-13, binder concentration: 1:2,000 dilution
[20] = peptide region: H4 1-13, binder concentration: 1:10,000 dilution
[21] = peptide region: H4 1-13, peptide modifications: H4K5ac H4K8ac H4K12ac, binder concentration: 1:2,000 dilution
[22] = peptide region: H4 1-13, peptide modifications: H4K5ac H4K8ac H4K12ac, binder concentration: 1:10,000 dilution
[23] = peptide region: H4 1-13, peptide modifications: H4K5ac H4K8ac, binder concentration: 1:2,000 dilution
[24] = peptide region: H4 1-13, peptide modifications: H4K5ac H4K8ac, binder concentration: 1:10,000 dilution

IHAKRVTIMPKDI [H3 112-124 I H A K R V T I M P Kac D I]
peptide microarray binding signal ([1]; peptide region: H3 112-124, peptide modifications: H3K122ac, binder concentration: 50 nM): 0.002508 ± 1.9e-05
peptide microarray binding signal ([1]; peptide region: H3 112-124, peptide modifications: H3K122ac, binder concentration: 500 nM): 0.00729 ± 0.0012
peptide microarray binding signal ([2]; peptide region: H3 112-124, peptide modifications: H3K122ac, binder concentration: 10 nM): 0.00328 ± 0.00025
peptide microarray binding signal ([2]; peptide region: H3 112-124, peptide modifications: H3K122ac, binder concentration: 100 nM): 0.00475 ± 0.0007
peptide microarray binding signal [3, 5]: 0.00113 ± 0.00025
peptide microarray binding signal [3, 6]: 0.00137 ± 0.00013
peptide microarray binding signal [4, 5]: 0.000483 ± 2.4e-05
peptide microarray binding signal [4, 6]: 0.000692 ± 7.3e-06

IHAKRVTIMPKDI [H3 112-124 I H A K R V T I M P Kme D I]
peptide microarray binding signal ([1]; peptide region: H3 112-124, peptide modifications: H3K122me1, binder concentration: 50 nM): 0.00429 ± 0.00037
peptide microarray binding signal ([1]; peptide region: H3 112-124, peptide modifications: H3K122me1, binder concentration: 500 nM): 0.0122 ± 0.0011
peptide microarray binding signal ([2]; peptide region: H3 112-124, peptide modifications: H3K122me1, binder concentration: 10 nM): 0.0077 ± 0.0008
peptide microarray binding signal ([2]; peptide region: H3 112-124, peptide modifications: H3K122me1, binder concentration: 100 nM): 0.00602 ± 0.00041
peptide microarray binding signal [3, 7]: 0.00168 ± 0.00019
peptide microarray binding signal [3, 8]: 0.00348 ± 0.0013
peptide microarray binding signal [4, 7]: 0.00251 ± 0.00011
peptide microarray binding signal [4, 8]: 0.00144 ± 5.1e-05

IHAKRVTIMPKDI [H3 112-124 I H A K R V T I M P Kme2 D I]
peptide microarray binding signal ([1]; peptide region: H3 112-124, peptide modifications: H3K122me2, binder concentration: 50 nM): 0.0047 ± 8.8e-05
peptide microarray binding signal ([1]; peptide region: H3 112-124, peptide modifications: H3K122me2, binder concentration: 500 nM): 0.0148 ± 0.00039
peptide microarray binding signal ([2]; peptide region: H3 112-124, peptide modifications: H3K122me2, binder concentration: 10 nM): 0.00567 ± 0.00021
peptide microarray binding signal ([2]; peptide region: H3 112-124, peptide modifications: H3K122me2, binder concentration: 100 nM): 0.0168 ± 0.0034
peptide microarray binding signal [3, 9]: 0.000906 ± 6e-05
peptide microarray binding signal [3, 10]: 0.000799 ± 8.3e-06
peptide microarray binding signal [4, 9]: 0.00287 ± 0.00058
peptide microarray binding signal [4, 10]: 0.00121 ± 2.4e-05

IHAKRVTIMPKDI [H3 112-124 I H A K R V T I M P Kme3 D I]
peptide microarray binding signal ([1]; peptide region: H3 112-124, peptide modifications: H3K122me3, binder concentration: 50 nM): 0.00423 ± 4.3e-05
peptide microarray binding signal ([1]; peptide region: H3 112-124, peptide modifications: H3K122me3, binder concentration: 500 nM): 0.0122 ± 0.00089
peptide microarray binding signal ([2]; peptide region: H3 112-124, peptide modifications: H3K122me3, binder concentration: 10 nM): 0.00489 ± 0.00015
peptide microarray binding signal ([2]; peptide region: H3 112-124, peptide modifications: H3K122me3, binder concentration: 100 nM): 0.0106 ± 0.00081
peptide microarray binding signal [3, 11]: 0.000868 ± 3.3e-05
peptide microarray binding signal [3, 12]: 0.00126 ± 7.5e-05
peptide microarray binding signal [4, 11]: 0.0125 ± 0.002
peptide microarray binding signal [4, 12]: 0.00381 ± 0.00041

IHAKRVTIMPKDI [H3 112-124 I H A K Rcit V T I M P K D I]
peptide microarray binding signal ([1]; peptide region: H3 112-124, peptide modifications: H3R116cit, binder concentration: 50 nM): 0.00583 ± 8.8e-05
peptide microarray binding signal ([1]; peptide region: H3 112-124, peptide modifications: H3R116cit, binder concentration: 500 nM): 0.0207 ± 0.0059
peptide microarray binding signal ([2]; peptide region: H3 112-124, peptide modifications: H3R116cit, binder concentration: 10 nM): 0.00895 ± 0.0012
peptide microarray binding signal ([2]; peptide region: H3 112-124, peptide modifications: H3R116cit, binder concentration: 100 nM): 0.00992 ± 0.0023
peptide microarray binding signal [3, 13]: 0.00451 ± 0.0016
peptide microarray binding signal [3, 14]: 0.00359 ± 0.00055
peptide microarray binding signal [4, 13]: 0.00177 ± 0.00034
peptide microarray binding signal [4, 14]: 0.00179 ± 8.5e-05

IHAKRVTIMPKDI [H3 112-124 I H A K Rme2a V T I M P K D I]
peptide microarray binding signal ([1]; peptide region: H3 112-124, peptide modifications: H3R116me2a, binder concentration: 50 nM): 0.00257 ± 3e-05
peptide microarray binding signal ([1]; peptide region: H3 112-124, peptide modifications: H3R116me2a, binder concentration: 500 nM): 0.00719 ± 0.00024
peptide microarray binding signal ([2]; peptide region: H3 112-124, peptide modifications: H3R116me2a, binder concentration: 10 nM): 0.00322 ± 3.5e-05
peptide microarray binding signal ([2]; peptide region: H3 112-124, peptide modifications: H3R116me2a, binder concentration: 100 nM): 0.007583 ± 5.2e-05
peptide microarray binding signal [3, 15]: 0.000396 ± 1.8e-05
peptide microarray binding signal [3, 16]: 0.000514 ± 1.1e-05
peptide microarray binding signal [4, 15]: 0.00154 ± 0.0003
peptide microarray binding signal [4, 16]: 0.00098

IHAKRVTIMPKDI [H3 112-124 I H A K Rme2s V T I M P K D I]
peptide microarray binding signal ([1]; peptide region: H3 112-124, peptide modifications: H3R116me2s, binder concentration: 50 nM): 0.00574 ± 0.00016
peptide microarray binding signal ([1]; peptide region: H3 112-124, peptide modifications: H3R116me2s, binder concentration: 500 nM): 0.0129 ± 0.00072
peptide microarray binding signal ([2]; peptide region: H3 112-124, peptide modifications: H3R116me2s, binder concentration: 10 nM): 0.00645 ± 0.00026
peptide microarray binding signal ([2]; peptide region: H3 112-124, peptide modifications: H3R116me2s, binder concentration: 100 nM): 0.014 ± 0.00075
peptide microarray binding signal [3, 17]: 0.00215 ± 0.00015
peptide microarray binding signal [3, 18]: 0.00285 ± 0.00021
peptide microarray binding signal [4, 17]: 0.00341 ± 0.00018
peptide microarray binding signal [4, 18]: 0.002306 ± 2.1e-05

SGRGKGGKGLGKG [H4 1-13 S G R G K G G K G L G K G]
peptide microarray binding signal ([1]; peptide region: H4 1-13, binder concentration: 50 nM): 0.00834 ± 0.00028
peptide microarray binding signal ([1]; peptide region: H4 1-13, binder concentration: 500 nM): 0.018 ± 0.0011
peptide microarray binding signal ([2]; peptide region: H4 1-13, binder concentration: 10 nM): 0.0037 ± 0.00019
peptide microarray binding signal ([2]; peptide region: H4 1-13, binder concentration: 100 nM): 0.00928 ± 0.00099
peptide microarray binding signal [3, 19]: 0.000189 ± 2e-06
peptide microarray binding signal [3, 20]: 0.00417 ± 0.00056
peptide microarray binding signal [4, 19]: 0.00211 ± 0.00074
peptide microarray binding signal [4, 20]: 0.00306 ± 0.00014

SGRGKGGKGLGKG [H4 1-13 S G R G Kac G G Kac G L G Kac G]
peptide microarray binding signal ([1]; peptide region: H4 1-13, peptide modifications: H4K5ac H4K8ac H4K12ac, binder concentration: 50 nM): 0.00417 ± 0.00038
peptide microarray binding signal ([1]; peptide region: H4 1-13, peptide modifications: H4K5ac H4K8ac H4K12ac, binder concentration: 500 nM): 0.00538 ± 0.00043
peptide microarray binding signal ([2]; peptide region: H4 1-13, peptide modifications: H4K5ac H4K8ac H4K12ac, binder concentration: 10 nM): 0.00418 ± 0.00011
peptide microarray binding signal ([2]; peptide region: H4 1-13, peptide modifications: H4K5ac H4K8ac H4K12ac, binder concentration: 100 nM): 0.00645 ± 0.00041
peptide microarray binding signal [3, 21]: 0.00128 ± 0.00011
peptide microarray binding signal [3, 22]: 0.001541 ± 1.5e-05
peptide microarray binding signal [4, 21]: 0.000695 ± 4.8e-05
peptide microarray binding signal [4, 22]: 0.001441 ± 1.4e-05

SGRGKGGKGLGKG [H4 1-13 S G R G Kac G G Kac G L G K G]
peptide microarray binding signal ([1]; peptide region: H4 1-13, peptide modifications: H4K5ac H4K8ac, binder concentration: 50 nM): 0.00737 ± 0.00034
peptide microarray binding signal ([1]; peptide region: H4 1-13, peptide modifications: H4K5ac H4K8ac, binder concentration: 500 nM): 0.0151 ± 0.00043
peptide microarray binding signal ([2]; peptide region: H4 1-13, peptide modifications: H4K5ac H4K8ac, binder concentration: 10 nM): 0.00746 ± 6.7e-05
peptide microarray binding signal ([2]; peptide region: H4 1-13, peptide modifications: H4K5ac H4K8ac, binder concentration: 100 nM): 0.0206 ± 0.0023
peptide microarray binding signal [3, 23]: 0.00177 ± 8.8e-05
peptide microarray binding signal [3, 24]: 0.00285 ± 8.8e-05
peptide microarray binding signal [4, 23]: 0.00068 ± 7.5e-05
peptide microarray binding signal [4, 24]: 0.00156 ± 5.5e-05
